# PubChem BioAssay (Tox21)
# Results filed as inconclusive are left out. Entries that show only a call come without a potency. Values without a mark were called inactive. Active and inactive are the calls of the source. Unless noted, calls follow the shape of the dose curve; as a rule, active = well fitted curve in the direction sought with a large enough effect in the repeat runs; inconclusive = weak or mixed curves; inactive = no such curve, though single readings can be large; an effect the other way counts as inactive or inconclusive.
# Legend:
# [1] = qHTS assay to identify small molecule antagonists of the estrogen related receptor (ERR) signaling pathway from Tox21 library - cell viability counter screen (AID 1224834); also: nearly all actives have a fitted effect of over 30% in size
# Outline: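 Multiplexed viability counter screen in ERR cells: 17.5 h compound exposure at 37 C, CellTiter-Fluor added, 30 min at 37 C/5% CO2, fluorescence read.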
# [2] = molecular target: Luciferin 4-monooxygenase (Photinus pyralis) (UniProt P08659); assay: qHTS assay to identify small molecule inhibitors of firefly luciferase (AID 1224835); also: nearly all actives have a fitted effect of over 25% in size; also: potency is read from the fitted curve at half-maximal effect
# Luciferin 4-monooxygenase (Photinus pyralis), sequence (P08659 whole entry, looked up): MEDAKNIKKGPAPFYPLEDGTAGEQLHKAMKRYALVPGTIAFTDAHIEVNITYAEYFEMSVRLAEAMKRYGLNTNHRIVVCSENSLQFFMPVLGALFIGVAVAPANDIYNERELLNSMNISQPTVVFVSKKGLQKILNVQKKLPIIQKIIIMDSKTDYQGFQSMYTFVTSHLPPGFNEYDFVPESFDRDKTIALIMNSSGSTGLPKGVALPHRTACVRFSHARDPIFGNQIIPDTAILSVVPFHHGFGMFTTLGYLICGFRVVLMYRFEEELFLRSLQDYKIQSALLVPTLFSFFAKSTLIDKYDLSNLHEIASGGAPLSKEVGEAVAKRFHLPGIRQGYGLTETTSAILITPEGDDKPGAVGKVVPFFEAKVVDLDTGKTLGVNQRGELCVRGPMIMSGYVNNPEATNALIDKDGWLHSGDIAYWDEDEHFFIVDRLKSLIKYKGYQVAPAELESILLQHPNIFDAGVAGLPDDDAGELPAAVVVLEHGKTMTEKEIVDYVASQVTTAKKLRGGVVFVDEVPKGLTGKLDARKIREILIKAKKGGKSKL
# Outline: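 Inhibition of purified Photinus luciferase is measured by luminescence. Substrate levels (D-luciferin, ATP) sit at their KM values. Each compound is tested in a concentration series.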
# [3] = qHTS assay to identify small molecule agonists of the constitutive androstane receptor (CAR) signaling pathway - cell viability counter screen (AID 1224836); also: nearly all actives have a fitted effect of over 45% in size
# Outline: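 Using CellTiter-Fluor, viability of HepG2 cells harbouring hCAR and CYP2B6-2.2kb was measured following 23 h incubation with a 15-concentration compound series plus PK11195 (0.75 uM final).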
# [4] = qHTS assay to identify small molecule antagonists of the constitutive androstane receptor (CAR) signaling pathway - cell viability counter screen (AID 1224837); also: nearly all actives have a fitted effect of over 45% in size
# Outline: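 Read-out: CellTiter-Fluor fluorescence after 23 hr at 37 C/5% CO2. Cells: HepG2 double-stable for hCAR and CYP2B6-2.2kb. Compounds tested at 15 concentrations in the presence of CITCO, final concentration 50 nM.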
# [5] = molecular target: Nuclear receptor subfamily 1 group I member 3 (Homo sapiens) (UniProt Q14994); assay: qHTS assay to identify small molecule antagonists of the constitutive androstane receptor (CAR) signaling pathway (AID 1224838);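 also: HepG2 cells stably expressing hCAR with CYP2B6 luciferase reporter stimulated by CITCO; nearly all actives have a fitted effect of over 40% in size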
# Nuclear receptor subfamily 1 group I member 3 (Homo sapiens), sequence (Q14994 whole entry, looked up): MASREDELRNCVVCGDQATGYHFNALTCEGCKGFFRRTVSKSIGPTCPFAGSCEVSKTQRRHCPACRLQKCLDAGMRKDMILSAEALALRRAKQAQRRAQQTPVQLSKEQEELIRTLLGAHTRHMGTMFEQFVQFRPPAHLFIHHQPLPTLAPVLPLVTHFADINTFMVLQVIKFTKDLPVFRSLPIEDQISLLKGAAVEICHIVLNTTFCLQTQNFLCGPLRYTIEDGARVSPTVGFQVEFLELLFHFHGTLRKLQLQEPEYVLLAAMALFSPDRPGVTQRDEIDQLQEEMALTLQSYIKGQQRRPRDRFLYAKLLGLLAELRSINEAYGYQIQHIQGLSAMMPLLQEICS
# Outline: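 Read-out: ONE-Glo luciferase luminescence after 30 min at room temperature. HepG2-CYP2B6-hCAR double-stable cells, compounds in 15-point titration plus 50 nM CITCO final, 24 h at 37 C/5% CO2.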
# [6] = molecular target: Nuclear receptor subfamily 1 group I member 3 (Homo sapiens) (UniProt Q14994); assay: qHTS assay to identify small molecule agonists of the constitutive androstane receptor (CAR) signaling pathway (AID 1224839);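 also: HepG2 cells stably carrying human CAR and a CYP2B6 luciferase reporter; nearly all actives have a fitted effect of over 15% in size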
# Outline: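 Double-stable HepG2 cells (hCAR, CYP2B6-2.2kb) seeded 4 h before compound addition. Exposure 24 h with 0.75 uM PK11195 final. Luciferase detected by ONE-Glo.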
# [7] = qHTS assay to identify small molecule antagonists of the estrogen related receptor signaling pathway with the pleiotropic PPARgamma coactivator (PGC) from Tox21 10K library - cell viability counter screen (AID 1224840; active = well fitted cell-killing curve with a large enough effect in the repeat runs, not every such curve was filed as active; also: nearly all actives have a fitted effect of over 40% in size)
# Outline: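 Fluorescence read-out of CellTiter-Fluor viability reagent, added after cells had been exposed to compound in DMSO for 17.5 h at 37 C; 30 min development at 37 C/5% CO2. Cells: PGC/ERR line, 2,000/well.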
# [8] = qHTS assay to identify small molecule agonists of the hypoxia (HIF-1) signaling pathway - cell viability counter screen (AID 1224844; calls by dose curve; also: nearly all actives have a fitted effect of over 50% in size)
# Outline: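 CellTiter-Glo luminescence read-out, 30 min RT, taken in the same wells as the beta-lactamase HRE reporter assay; HRE-bla ME-180 cells, 0.5% dialyzed FBS, 17 hr compound treatment at 37C, 5% CO2.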
# [9] = molecular target: Thyrotropin receptor (Homo sapiens) (UniProt P16473); assay: qHTS assay to identify small molecule agonists of the thyroid stimulating hormone receptor (TSHR) signaling pathway (AID 1224843; calls by dose curve; also: nearly all actives have a fitted effect of over 45% in size)
# Thyrotropin receptor (Homo sapiens), sequence (P16473 whole entry, looked up): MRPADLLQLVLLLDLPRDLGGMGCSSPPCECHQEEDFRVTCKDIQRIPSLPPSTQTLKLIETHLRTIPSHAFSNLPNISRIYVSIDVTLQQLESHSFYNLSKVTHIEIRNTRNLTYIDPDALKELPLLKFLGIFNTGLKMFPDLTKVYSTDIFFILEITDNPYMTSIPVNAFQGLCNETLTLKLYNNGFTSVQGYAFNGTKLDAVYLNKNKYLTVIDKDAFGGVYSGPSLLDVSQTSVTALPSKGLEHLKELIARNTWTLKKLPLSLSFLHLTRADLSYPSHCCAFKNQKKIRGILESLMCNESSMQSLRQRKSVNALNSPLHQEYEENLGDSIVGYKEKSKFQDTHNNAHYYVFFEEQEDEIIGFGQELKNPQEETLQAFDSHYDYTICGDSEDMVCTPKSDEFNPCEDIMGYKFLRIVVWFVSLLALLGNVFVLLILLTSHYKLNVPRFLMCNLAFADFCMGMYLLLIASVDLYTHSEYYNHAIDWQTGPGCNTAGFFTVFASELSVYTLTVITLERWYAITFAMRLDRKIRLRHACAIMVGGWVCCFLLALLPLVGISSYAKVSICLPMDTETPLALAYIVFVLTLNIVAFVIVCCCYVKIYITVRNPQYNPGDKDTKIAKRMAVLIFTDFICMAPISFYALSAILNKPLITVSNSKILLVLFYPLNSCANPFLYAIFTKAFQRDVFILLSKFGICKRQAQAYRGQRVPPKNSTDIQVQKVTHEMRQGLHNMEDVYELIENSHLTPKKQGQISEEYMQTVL
# Outline: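 Agonist activity read as cAMP rise via d2/cryptate HTRF competition, 1 h room-temperature detection, in HEK293 cells expressing TSHR. Fifteen-point titrations, each run in triplicate, with a 30 min room-temperature incubation beforehand.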
# [10] = qHTS assay to identify small molecule antagonists of the retinoic acid receptor (RAR) signaling pathway (AID 1159552; also: nearly all actives have a fitted effect of over 50% in size)
# Outline: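 C3RL4 RARE-luc cells, overnight plating; retinol 1 uM final added right after compound; 6 hr 37 C; luciferase read at 30 min RT.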
# [11] = qHTS assay to identify small molecule antagonists of the estrogen related receptor signaling pathway with the pleiotropic PPARgamma coactivator (PGC) from Tox21 10K library (AID 1224841; call rule not given here; also: actives are mostly falling curves and most rising ones were filed inactive; nearly all actives have a fitted effect of over 50% in size)
# Outline: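 Luminescence read-out (One-Glo luciferase reagent, 30 min at room temperature) from PGC/ERR cells exposed to DMSO-dissolved test compounds for 18 h at 37 C; cells, 2,000 per well, had been preincubated 6 h before compound transfer.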
# [12] = qHTS assay to identify small molecule agonists of the estrogen related receptor signaling pathway with the pleiotropic PPARgamma coactivator (PGC) from Tox21 10K library (AID 1224842); also: nearly all actives have a fitted effect of over 15% in size
# Outline: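 Luminescence from One-Glo (30 min, room temperature) measured after PGC/ERR cells had 18 h at 37 C with pinned compound (23 nL in DMSO). Cells had been seeded at 2,000 per well and pre-incubated 6 h.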
# [13] = qHTS assay to identify small molecule agonists of the retinoic acid receptor (RAR) signaling pathway (AID 1159553); settings: C3RL4 RARE luciferase reporter, agonist, 6 h; activation: at 73.3 µM (top of the series) unless noted
# Outline: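 RARE-luc C3RL4 cells; overnight attachment 37 C/5% CO2; compound (DMSO) 6 hr; luciferase reagent, 30 min RT; luminescence read-out.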
# [14] = qHTS assay to identify small molecule antagonists of the estrogen related receptor (ERR) signaling pathway - cell viability counter screen (AID 1224818)
# Outline: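 Fluorescence from CellTiter-Fluor, read 30 min after reagent addition at 37 C, measured viability of ERR cells exposed to compounds for 17.5 h. Cells had settled 6 h before dosing.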
# [15] = qHTS assay to identify small molecule antagonists of the estrogen related receptor signaling pathway with the pleiotropic PPARgamma coactivator (PGC) cell viability counter screen (AID 1224822)
# Outline: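 Fluorescence read-out of CellTiter-Fluor after 30 min at 37 C; PGC/ERR cells, 2,000 per well, had been exposed to DMSO-dissolved compounds for 17.5 h following a 6 h pre-incubation.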
SMILES,Potency [1],Potency [2],Potency [3],Potency [4],Potency [5],Potency [6],Potency [7],Potency [8],Potency [9],Potency [10],"activity change, negative = cytotoxicity [8]",Potency [11],Potency [12],Potency [13],outcome [14],Potency [15]
CC(O)CNCC(C)O (centres undefined),inactive,inactive,inactive,inactive,inactive,inactive,inactive,inactive,,,,,,,,
NC(N)=S,inactive,inactive,inactive,inactive,inactive,inactive,inactive,inactive,inactive,,,,,,,
O=C(NCC1CCCCN1)c1cc(OCC(F)(F)F)ccc1OCC(F)(F)F (centres undefined),inactive,,inactive,inactive,inactive,,inactive,inactive,,,,,,,,
CCCCCCCCCCCC(=O)N(C)CC(=O)O,inactive,,inactive,inactive,,,inactive,,,inactive,0.126% [at 6.97 µM],,,,,
CCCCCCCCCCCCCC(=O)O,inactive,50.1 µM (active),inactive,inactive,inactive,inactive,inactive,inactive,,,,inactive,inactive,,,
O=C(O)C1=NN(c2ccc(S(=O)(=O)O)cc2)C(=O)C1,inactive,inactive,inactive,inactive,,,inactive,inactive,inactive,inactive,,,,inactive,,
Cc1ccccc1C=O,inactive,inactive,inactive,inactive,inactive,inactive,inactive,inactive,inactive,,,,,,,
O=C1O[C@H]([C@H](O)CO)C(O)=C1O,inactive,,inactive,inactive,inactive,inactive,inactive,inactive,inactive,,,,,,,
O=C1C(N(CO)C(=O)NCO)N(CO)C(=O)N1CO (centres undefined),inactive,inactive,inactive,inactive,inactive,inactive,inactive,inactive,inactive,inactive,,,,,,
Cc1ccccc1Cl,inactive,inactive,inactive,inactive,inactive,inactive,inactive,inactive,inactive,,,,,,,
CC(=O)OC(C)(C)C1CC=C(C)CC1 (centres undefined),inactive,inactive,inactive,inactive,inactive,inactive,inactive,inactive,inactive,inactive,,inactive,inactive,,,
CC(=O)OCCC(C)C,inactive,,inactive,inactive,inactive,inactive,inactive,inactive,,inactive,,inactive,inactive,,,
CCCCCCCCC(=O)O,inactive,inactive,inactive,inactive,inactive,inactive,inactive,inactive,inactive,inactive,,,,inactive,,
COC(=O)/C=C\C(=O)OC,inactive,,inactive,inactive,inactive,inactive,inactive,inactive,inactive,inactive,,inactive,inactive,inactive,,
CCN(CC)CCNC(=O)c1ccc(N)cc1,inactive,,inactive,inactive,,,inactive,inactive,inactive,,,,,,inactive,inactive
CC1(C)[C@@H](O[C@H]2O[C@H](C(=O)O)[C@@H](O)[C@H](O)[C@H]2O[C@@H]2O[C@H](C(=O)O)[C@@H](O)[C@H](O)[C@H]2O)CC[C@]2(C)[C@H]3C(=O)C=C4[C@@H]5C[C@@](C)(C(=O)O)CC[C@]5(C)CC[C@@]4(C)[C@]3(C)CC[C@@H]12,inactive,inactive,inactive,inactive,inactive,,inactive,inactive,inactive,,,,,,,
CCCCCCCCO,inactive,,inactive,inactive,inactive,inactive,inactive,inactive,,inactive,,,,inactive,,
NCCNCCNCCN,inactive,,inactive,inactive,inactive,inactive,inactive,inactive,,inactive,,,,inactive,,
Nc1cccc(C(F)(F)F)c1,inactive,inactive,inactive,inactive,,,inactive,inactive,inactive,inactive,,inactive,inactive,inactive,,
